Test results as given in ChEMBL document CHEMBL3988442, “University of Dundee, Small-Polar-MMV Screening Library” (2021).
Among all 53,000 compounds or so, about 900 (1.7%) showed an effect of 50% or more. Only a selection was taken, and strong results are over-represented in it overall.

Test system: Mycobacterium tuberculosis
Assay: Cornell - Phenotypic assay to identify agents that inhibit growth of Mycobacterium tuberculosis
Format: functional
Design: scale not given: direction of the effect not stated beside the values
Conditions: 10 mM as filed; unlikely as a test dose

Row | Structure (SMILES) | Percent Effect [%]
1 | CC(C)(C)C(=O)N1C[C@@H](F)[C@@H](OCc2nc3ccccc3o2)C1 | 16.14
2 | CCOc1cccc2c1OCC(C(=O)NS(=O)(=O)c1ccc(Cl)cc1)=C2 | 104.6983
3 | CN(C)c1ccc(C(=O)N2CCCC2c2cnn(C)c2)cn1 (stereo not given) | 5.002
4 | Cc1ncc(CNC(=O)Cc2ccsc2)c(C2CCCN2C)n1 (stereo not given) | 11.73
5 | CSCC[C@@H]1CN2CCC[C@H]2CN1Cc1cn(C)nc1C | -32.61
6 | CC(=O)N1CCC(c2ncc(C(=O)Nc3ccccc3)c(C)n2)CC1 | 16.5
7 | Cc1nc(NCCO)cc(C(C)Cn2nc(C)c(C)c2C)n1 (stereo not given) | -14.61
8 | CCCC(O)CN1CC(C)(C)CN(C(=O)c2ccccc2)CC1=O (stereo not given) | 6.323
9 | O=C(NS(=O)(=O)c1cc(Cl)sc1Cl)c1cccc2c1OCCO2 | 1.673
10 | Cc1nc(C2CCCN(C(=O)c3cc(Cl)c4c(c3)OCO4)C2)no1 (stereo not given) | 12.39
11 | COc1ccc(OC(F)F)c(NCC(=O)NCC(=O)N2CCCC2)c1 | 14.52
12 | Cc1cc(O)cc(=O)n1CCCC(=O)Nc1n[nH]c2ccccc12 | 81.79
13 | N#Cc1ccc(S(=O)(=O)Nc2ccccc2C#N)cn1 | 63.63
14 | COCCCN(Cc1ccncc1)c1ncc(C#N)cc1Cl | 15.37
15 | Cc1nnc(C2CCN(c3ccc(F)cc3)CC2)o1 | 0.33
16 | O=C(CC1CCCC1)N1CCC(c2cc3ncccc3c(O)n2)CC1 | -42.1
17 | CC(=O)Nc1nc(C(=O)NCc2ccc(N3CCCC3)nc2)cs1 | -0.1463
18 | COc1cccc(OCC(=O)N2CCOc3ccncc32)c1 | -4.09
19 | CCc1c(C)nc(-n2nc(-c3cccs3)cc2N)[nH]c1=O | 106.9
20 | CNc1nc2c(s1)C(c1cccc(F)c1F)CC(=O)N2 (stereo not given) | -9.045
21 | COc1cccc(CC(C)NC(=O)NCCNC(C)=O)c1 (stereo not given) | 11.1
22 | Cc1nn(C)c(Cl)c1C1CCCN1C(=O)c1cnc[nH]1 (stereo not given) | 8.572
23 | COc1cc(C2Nc3cc(Cl)ccc3C3=NCCN32)cc(OC)c1OC (stereo not given) | -27.36
24 | CCS(=O)(=O)N1CCc2ccc(NC(=O)NCCc3ccccc3)cc21 | 30.28
25 | COCc1nc(C(=O)N2CCCC(n3cccn3)C2)cs1 (stereo not given) | 67.19

Row | Structure (SMILES) | Percent Effect [%]
26 | O=C(c1cc(-c2ccn(CC3CC3)n2)n2ccccc12)N1CCOCC1 | 96.99
27 | O=C(O)c1cc(/C=C/c2ccccc2)ncn1 | 65.58
28 | O=C(NCCNC(=O)c1scnc1Cl)c1ccccc1Cl | 2.223
29 | Nc1cc(-c2cccs2)nn(CC(=O)NCC2CCCCC2)c1=O | 91.2
30 | O=C(c1cc[nH]n1)N1CCc2c(nc(N3CCCCC3)[nH]c2=O)C1 | 11.2
31 | Cc1n[nH]c(C2CN(CC(=O)NCCC3=CCCCC3)CCO2)n1 (stereo not given) | -4.775
32 | Cc1cccc(NC(=O)C2CCc3ccccc3N2)c1.Cl (stereo not given) | 44.23
33 | COCCC(=O)NCc1ccc(-c2ncncc2C(=O)N(C)C)cc1 | 32.24
34 | Cc1cc(O)nc(C2CN(CCO)CCO2)n1 (stereo not given) | -14.9
35 | Cc1nc(NCC2CC2)nc2c1COCC21CCN(CC(=O)N(C)C)C1 (stereo not given) | -16.56
36 | Cc1cc2n(n1)CC(CNC1CCN(Cc3ccccc3C)CC1)CN2 (stereo not given) | 1.638
37 | COc1cc(Oc2cnc3ccccc3n2)ccc1CN1CCCC1 | 89.59
38 | CC(C)N1CCCC1c1cc(CCO)[nH]n1 (stereo not given) | 11.54
39 | CCC(CO)N(Cc1cccnc1)C(=O)c1ccncc1F (stereo not given) | 1.978
40 | CCC(C)NC(=O)NCc1cc2n(n1)CCCN(C1CCCCC1)C2 (stereo not given) | -10.73
41 | CC(C)NC(=O)c1nc(COc2ccc3c(c2)OCO3)no1 | 22.39
42 | COCCN1CC[C@]2(CN(C(=O)c3ccc[nH]3)C[C@H]2C)C1=O | 14.18
43 | Cc1cc(CN2C[C@@H]3COC[C@@H](C(=O)N4CCCCO4)[C@@H]3C2)oc1C.O=C(O)C(F)(F)F | 19.33
44 | CCn1c(C2CCN(C(=O)c3cc(C4CC4)on3)CC2)nn(C)c1=O | 4.422
45 | COCCCN(C)c1nc(-c2ccncc2)nc2c1CCN(C(C)=O)C2 | -26.88
46 | CCOCC(=O)NCCc1nc(C)cc(C(F)(F)F)n1 | 8.236
47 | CN(C)S(=O)(=O)N1CC(c2nc(-c3ccsc3)no2)C1 | 18.06
48 | COCc1nc2cc(NCc3sc(C)nc3C)ccc2o1 | 97.37
49 | CC(=O)N1CCCC(c2nccnc2Nc2nc(C)cc(C)n2)C1 (stereo not given) | -9.848
50 | CC(=O)Nc1nc(C2CCN(C(C)C)CC2)cs1 | -15.97

Row | Structure (SMILES) | Percent Effect [%]
51 | CNc1cc(N2CCCC2CNCc2ccc(C)o2)ncn1 (stereo not given) | -46.19
52 | COc1cccc(CCC2CCCN(C(=O)c3ccc(OC)o3)C2)c1 (stereo not given) | 67.76
53 | CC(O)CNC(=O)c1nc(Cc2c(Cl)cccc2Cl)no1 (stereo not given) | 19.28
54 | CCOc1cccc2c1OCC(C(=O)NS(=O)(=O)c1cncc(Br)c1)=C2 | 44.21
55 | O=C(CCc1cc2n(n1)CCCNC2)NCCS(=O)(=O)N1CCCC1 | -51.2
56 | Cn1ccc(CNC(=O)Nc2ccc(S(=O)(=O)C(F)F)cc2)c1 | 50.21
57 | CC(=O)Nc1nc(C(=O)NCc2ccc(N3CCCCC3)cc2)cs1 | -6.079
58 | O=C(O)C(F)(F)F.c1coc(CN2CCCn3c(nnc3Cn3cccc3)C2)c1 | 21.05
59 | CNC(=O)c1cn[nH]c1C1CCN(Cc2cn(C)nc2C)C1 (stereo not given) | -22.18
60 | O=C(CNc1cc(-n2cnnn2)ccc1F)Nc1ccccc1Cl | 96.42
61 | COc1ccc(Cl)cc1CCNC(=O)NCc1ccncc1 | 59.54
62 | CN1CC[C@]2(CN(CC3CC3)C[C@H]2c2ccccc2)C1=O | -29.63
63 | CCN1CCC2(CC1)CN(CCO)c1ccccc12 | -37.58
64 | CO[C@@H]1CCN(c2nnc(C)s2)C[C@@H]1Cc1ccccc1.O=C(O)C(F)(F)F | 33.57
65 | CCN1CCN(Cc2c(C3CCCC3)[nH]c3ncccc23)CC1 | 74.68
66 | COCCOCCCNC(=O)c1cc(Cl)cc2cccnc12 | 14.25
67 | Fc1cnc(N2CCC3(CC2)CC(OCc2cccnc2)CO3)nc1.O=C(O)C(F)(F)F.O=C(O)C(F)(F)F (stereo not given) | 8.704
68 | CC(C)c1nccc(C2CC(=O)Nc3n[nH]c(C4CCC4)c32)n1 (stereo not given) | 28.48
69 | CN(Cc1nnc(C2CC2)n1C)C1CCN(Cc2ccon2)C1 (stereo not given) | -5.558
70 | NC(=O)C1=NC2=NS(=O)(=O)c3ccccc3N2N1Cc1ccc(Br)cc1 | 106.5
71 | Cc1cc(NS(=O)(=O)c2cccs2)ccc1-n1cccc1C(=O)O | 31.6
72 | CO[C@H]1CN(c2ccccc2)S(=O)(=O)[C@@]12CCN(Cc1ccccc1)C2 | 6.335
73 | Cc1nn(C(C)C)c2cnn(CC(=O)N3CCSCC3)c12 | -7.998
74 | CCOc1ccccc1CCNC(=O)NCC(O)c1ccsc1 (stereo not given) | 26.35
75 | CC(=O)N1CCc2c(nc(N(C)C)nc2N(C)CCC2CCCCO2)C1 (stereo not given) | -8.037

Row | Structure (SMILES) | Percent Effect [%]
76 | Cn1nc(CNS(=O)(=O)Cc2ccccc2F)c2c1CCCC2 | 24.49
77 | CCC(C(=O)Nc1ccc2nc(C)oc2c1)N1CCCC1=O (stereo not given) | -18.53
78 | c1cc2c(cc1CN1CCN(Cc3noc(C4CC4)n3)CC1)OCO2 | 10.54
79 | O=C(COc1ccc2c(c1)CCC2)N1CCCC1c1ccc[nH]1 (stereo not given) | 107.5
80 | COc1ccc(-c2nc(CN3CC(n4nc(C)cc4C)C3)no2)cc1 | 46.41
81 | Cc1nc(CN2CCO[C@@H]3CN(C(=O)CC4CC4)CC[C@@H]3C2)cs1 | 21.81
82 | CC(=O)N1CCN(c2cnccn2)CC(CO)C1 (stereo not given) | 10.91
83 | CNC(=O)C1Cn2ccnc2C2(CCN(C(=O)NC3CCCC3)CC2)O1 (stereo not given) | 14.23
84 | O=C(NCC(Cc1cccc(F)c1)N1CCCC1=O)c1ccc(=O)[nH]n1 (stereo not given) | 14.14
85 | CCSCC(C)NCc1nc(-c2cccnc2)no1 (stereo not given) | -14.24
86 | Cc1cc(C)nc(N2Cc3cnn(Cc4ccc(F)cc4)c3C2)n1 | 1.875
87 | Cc1cc(N2CCC(CC(N)=O)CC2)nc(-c2ccncc2)n1 | 23.93
88 | Cc1ccccc1N1CCN(c2nc(N(C)C)nc3c2CCNC3)CC1 | -18.26
89 | CCNC(c1ccc(C)cc1)c1cccnc1 (stereo not given) | -8.954
90 | COc1ccccc1C1CCN(C(=O)CN2C(=O)OC(C)(C)C2=O)CC1 | 53.49
91 | COCCC1COC2(CCN(C(=O)c3ccncc3)CC2)C1.O=C(O)C(F)(F)F (stereo not given) | -13.79
92 | O=C(Cc1ccncc1)N(CCO)CCSc1ccc(Cl)cc1 | 12.99
93 | CCCc1nc(N2CCSCC2)c2c(n1)c(C)nn2CC | 16.49
94 | CCCNC(=O)c1nn(CC)cc1NC(=O)c1cn(C)nc1C | 34.88
95 | CC(C)n1nc(CN2CCCC2)c2c1CN(CC1CC1)CC2.O=C(O)C(F)(F)F.O=C(O)C(F)(F)F | 3.423
96 | Cc1nn(C)cc1-c1cc(C(=O)NCC(C)(C)c2ccccc2F)n[nH]1 | -16.11
97 | CS(=O)(=O)CCn1ccc(NC(=O)Cc2c[nH]c3ccccc23)n1 | 31.98
98 | O=C(NCc1ccc(F)cc1)N1CCC(C2OCCO2)CC1 | 9.763
99 | O=C1CN([C@@H]2CC[C@@H](NS(=O)(=O)c3ccc(F)cc3)[C@H]2O)CCN1 | 42.43
100 | O=C(c1cn(-c2ccccc2C(F)(F)F)nn1)N1CCSCC1 | 17.85
